# Data taken from PubChem BioAssay AID588405 (Sanford-Burnham Center for Chemical Genomics, 2011).
# The campaign covered roughly 360,000 compounds. About 6,200 (1.7%) were called active. This is one part of a sample in which actives are shown more often than they occur.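 Rule for the calls: active = inhibition of at least 50% at 20 µM; inactive = the rest.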
# Experiment: inhibition of PEG-3 promoter activity – cell-based, HeLa, luciferase luminescence, primary screen (AID 588405)
# Conditions: HeLa PEG-Prom luciferase reporter, overnight, at 20 µM, hits give high values
row,SMILES,inhibition
1,CCOC(=O)Nc1ccc2c(c1)N(C(=O)CCN1CCN(CCO)CC1)c1ccccc1CC2,3.85% (inactive)
2,COc1ccc(Cl)cc1C=CC=NNC(=O)c1ccncc1,97% (active)
3,O=C1N=C(N2CCc3ccccc3C2)S/C1=C\c1ccc(O)cc1,-5.21% (inactive)
4,O=[N+]([O-])c1ccc(CN2CC(N3CCC(c4ccccc4)CC3)CS2(=O)=O)cc1 (stereo not drawn),10% (inactive)
5,CCOC(=O)C1=C(C)OC(N)=C(C#N)C1c1cncc(-c2ccc(F)cc2)c1 (stereo not drawn),101% (active)
6,CC1(C(=O)Nc2cccc3c2CCCC3)CCN1C(=O)CCc1ccc(Cl)cc1Cl (stereo not drawn),36.2% (inactive)
7,O=C(NCCN1CCOCC1)c1ccc(/C=C2\Sc3ccccc3N(Cc3ccc(F)cc3)C2=O)cc1,66.6% (active)
8,CCCCNc1c(-c2ccc(OC)c(Sc3ccc(OC)cc3)c2)nc2ccc(Cl)cn12,-44% (inactive)
9,O=C(c1ccccc1)N1CCN(c2cc(-c3ccccc3)nc3cc(-c4cccc(Cl)c4)nn23)CC1,16.8% (inactive)
10,CCOC(=O)c1cc(-c2sc(NC(=O)c3ccccc3)nc2C)n(Cc2ccccc2)n1,-5.67% (inactive)
11,COc1cccc(CN(C)CC(O)COC(c2ccccc2)c2ccccc2C)c1 (stereo not drawn),4.99% (inactive)
12,COc1ccc(S(=O)(=O)N2CCCCC2)cc1NC(=O)c1cc([N+](=O)[O-])ccc1N1CCOCC1,13.5% (inactive)
13,NC(=O)C1CCN(C(=O)c2ccc(-c3ccccc3)cc2)CC1,5.02% (inactive)
14,COc1cccc(CNc2nc3cc(-c4csc5ccccc45)sc3c(=O)n2C)c1,-0.35% (inactive)
15,O=C1/C(=C/c2ccc(F)cc2)SC(=S)N1CCCC(=O)N1CCCCC1CCO (stereo not drawn),58.3% (active)
16,CC(=O)N1CCN(Cc2cc(=O)oc3cc(C)ccc23)CC1,-2.53% (inactive)
17,O=C(NCc1cccc(C(F)(F)F)c1)c1ccc2sc(COCCO)nc2c1,-51.8% (inactive)
18,COc1ccc(-c2cc(NC(C)=O)c3ncc(-c4cc(OC)c(OC)c(OC)c4)n3c2)cn1,9.76% (inactive)
19,CC(=O)Oc1ccc(Cn2c(C)c(C(=O)NCc3ccc(C#N)cc3)sc2=O)cc1,9.61% (inactive)
20,COc1c(C)cc(C(=O)C2CCCN(S(=O)(=O)c3c(C)noc3C)C2)cc1C (stereo not drawn),34.8% (inactive)
21,CN(Cc1ccc(C(F)(F)F)cc1)C(=O)[C@H]1O[C@@H](n2cnc3c(N)ncnc32)[C@H](O)[C@@H]1O,6.54% (inactive)
22,Cc1ccc(OCC(=O)c2cc(C)n(Cc3ccco3)c2C)c([N+](=O)[O-])n1,55.6% (active)

row,SMILES,inhibition
1,CCCCC(=O)N(C)c1c(CC)nc2c(OCc3ccc(S(C)(=O)=O)cc3)cccn12,-0.29% (inactive)
2,CCCC1=Nc2cc(C(=O)NCCN3CCCC3)ccc2Sc2ccccc21,16.7% (inactive)
3,COc1ccc(S(=O)(=O)N(C)C[C@H]2Oc3c(NC(=O)Nc4ccc5c(c4)OCO5)cccc3C(=O)N([C@H](C)CO)C[C@@H]2C)cc1,-2.6% (inactive)
4,CCN1/C(=C\c2ccc3ccccc3[n+]2CC)Sc2cc(C)ccc21,95.8% (active)
5,O=C(CN1C(=O)NC2(CCOc3ccccc32)C1=O)NCc1ccc(F)cc1 (stereo not drawn),20.2% (inactive)
6,CC1=C(C(=O)N(C(C)C)C(C)C)CC(CC(=O)NCC2CCCCC2)C(=O)N1Cc1ccccc1 (stereo not drawn),11.2% (inactive)
7,CC[C@]12c3[nH]c4ccc(OC)cc4c3CCN1C(=O)C(CC(=O)NCc1ccco1)C[C@@H]2C(=O)N1CCN(C(=O)C2CC2)CC1 (stereo partly drawn),-6.85% (inactive)
8,COc1ccccc1C(=O)COC(=O)COc1ccc(C#N)cc1,10.1% (inactive)
9,CC1(C(=O)NS(=O)(=O)c2ccccc2Cl)CCN1C(=O)c1cccc(F)c1 (stereo not drawn),-6.7% (inactive)
10,C=CC[C@@H](CC(=O)N[C@@H](CO)Cc1ccccc1)C(=O)N[C@H](COC(=O)[C@H](CC=C)CC(=O)OC(C)(C)C)Cc1ccccc1,59.8% (active)
11,Cc1ccsc1C(=O)OCC(=O)c1cc(C)n(CC2CCCO2)c1C (stereo not drawn),55.9% (active)
12,CN1CCC(OC(=O)COc2ccc(Cl)cc2Cl)CC1,3.36% (inactive)
13,Brc1ccc2nc(-c3ccccc3)c(Cc3ccccc3)n2c1,-51% (inactive)
14,CCN1CCN(CCNC(=O)c2ccc3c(c2)NC(=O)/C(=C\c2cccc(Cl)c2)S3)CC1,99.5% (active)
15,COc1ccc(-c2cc(C(=O)NCCCN3CCCC3=O)c3ccccc3n2)cc1OC,-2.28% (inactive)
16,CNC(=O)C1CC(=O)N(Cc2ccc3c(c2)OCO3)C(=Nc2ccc(F)cc2)S1 (stereo not drawn),-64.3% (inactive)
17,CC(C)NC(=O)C1(C)CCCCCN1C(=O)c1ccc(-c2ccccc2)cc1 (stereo not drawn),-0.82% (inactive)
18,CC(=O)N1C[C@@H](CO)[C@@H](N(C)C(=O)c2ccco2)C[C@H]1c1ccccc1,-9.39% (inactive)
19,COc1ccc(OC)c(S(=O)(=O)N2CCCC(C(=O)NCCc3ccccc3)C2)c1 (stereo not drawn),5.79% (inactive)
20,CCOC1=C2[C@@H](CN(S(=O)(=O)c3ccc(C)cc3)[C@H]2c2ccccc2F)[C@H]2C(=O)N(Cc3ccccc3)C(=O)[C@H]2C1,6.76% (inactive)
21,COc1ccc(-c2ccc(C(=O)NCCN3CCOCC3)c3occc23)c(C)c1,-2.5% (inactive)
22,O=C(CSc1ncnc2scc(-c3ccccc3)c12)NCc1ccc2c(c1)OCO2,26.7% (inactive)

row,SMILES,inhibition
1,Cc1nc2c(OCc3cccc(Cl)c3)cccn2c1N(C)CC1CC1,-12.2% (inactive)
2,COc1ccccc1-c1nn(Cc2ccccc2)cc1C(=O)N1CCN(c2ncccn2)CC1,33.2% (inactive)
3,Cc1ccc(C(NC(=O)C2CCN(CCOc3ccc(Cl)cc3Cl)CC2)c2ccccn2)cc1 (stereo not drawn),106% (active)
4,COc1ccc(C2=NN(C(=O)CCC(=O)O)C(c3cccs3)C2)cc1OC (stereo not drawn),9.5% (inactive)
5,C=CCn1c(COc2cccc3cccnc23)nnc1SCC(=O)OC,16.7% (inactive)
6,O=C(COC(=O)CNC(=O)c1ccco1)Nc1ccc(F)cc1,8.45% (inactive)
7,COc1cccc(C(O)c2ncc(-c3ccc4ccccc4c3)[nH]2)c1 (stereo not drawn),-68.4% (inactive)
8,CC(C)CNC(=O)C1(C)CCCN1C(=O)CSc1ccccc1 (stereo not drawn),-0.74% (inactive)
9,COc1ccc(-c2ccc(C(=O)NC(C)C)c3occc23)c(C)c1,-11.5% (inactive)
10,CCN(CC)CCOc1ccc2c(c1)C(=NNC(=O)c1ccccn1)c1cc(OCCN(CC)CC)ccc1-2,109% (active)
11,CC(=O)Nc1ccc(NC(=O)COC(=O)c2ccccc2C(=O)c2ccccc2)cc1,-1.14% (inactive)
12,CCc1nc2ccc(C(=O)N3CCC(O)(Cc4ccccc4)CC3)cn2c1N(C)C(=O)Cc1ccccc1,4.95% (inactive)
13,C=C1C(=O)[C@]23C[C@H]1CCC2[C@@]1(C)C(C[C@@H]3O)[C@](C)(C(=O)O)CC[C@@H]1O (stereo partly drawn),3.91% (inactive)
14,COc1ccc(/C(C)=N/N2CCOCC2)c(O)c1,-9.18% (inactive)
15,CC1(Cc2cccc(C#N)c2)C(=O)Nc2ccc(-c3cccc(C(F)(F)F)c3)cc21 (stereo not drawn),37% (inactive)
16,CC(O)(c1cccc(F)c1)c1nc(-c2ccc3c(c2)OCO3)cs1 (stereo not drawn),-65.7% (inactive)
17,CC1(C(=O)NS(=O)(=O)c2ccccc2)CCN1C(=O)Cc1ccc(-c2ccccc2)cc1 (stereo not drawn),-4.22% (inactive)
18,O=C(NCC(=O)N1CCN(c2ccccc2F)CC1)c1cccs1,-57% (inactive)
19,COc1ccccc1/C=C/C=N/NC(=O)CN1CCN(Cc2ccccc2)CC1,3.31% (inactive)
20,COc1cc(CNCCN(C)C)ccc1OCc1c(F)cccc1Cl,2.85% (inactive)
21,CCCNC(=O)C1(C)CCN(C(=O)c2ccc(F)cc2Cl)C1 (stereo not drawn),1.51% (inactive)
22,Cc1cccc(C)c1Cn1c(C)c(C(=O)NCc2cccc(Cl)c2)sc1=O,0.34% (inactive)

row,SMILES,inhibition
1,COc1ccc(Cl)cc1N(CC(=O)N/N=C/c1ccc(OCC(N)=O)cc1)S(C)(=O)=O,-7.79% (inactive)
2,Nc1ncnc2c1ncn2[C@@H]1O[C@H](CNC(=O)[C@H](N)Cc2cccnc2)[C@@H](O)[C@H]1O,-0.67% (inactive)
3,COc1ccccc1N(CCOc1ccccc1)S(=O)(=O)c1ccccc1,18.4% (inactive)
4,O=C(NNc1c2ccccc2nc2ccccc12)c1cc2ccccc2cc1O,74.7% (active)
5,CC1(c2ccccc2)NC(=O)N(CC(=O)Nc2cc(Cl)ccc2N2CCOCC2)C1=O (stereo not drawn),2.35% (inactive)
6,COc1cccc(NC(=O)C2(C)CCN2Cc2ccccc2Cl)c1 (stereo not drawn),12.9% (inactive)
7,CN(CCO)Cc1csc2ccc(Br)cc12,13.7% (inactive)
8,CCNC(=O)C1(C)CCN(Cc2ccc(C(=O)OCC)o2)C1 (stereo not drawn),2.73% (inactive)
9,COc1ccc(NC(=O)c2sc3nc(C)nc(N4CCN(c5ccccn5)CC4)c3c2C)c(OC)c1,30.7% (inactive)
10,CC(=O)Nc1cc(-c2cccc(CO)c2)cn2c(-c3cccc(C(F)(F)F)c3)cnc12,19.9% (inactive)
11,O=C(/C=C/c1ccc([N+](=O)[O-])o1)NNC(=O)c1ccc(F)cc1,99.4% (active)
12,COC(=O)C1=C(C)N(Cc2ccccc2)C(=NCCCOC(C)C)N[C@H]1c1ccccc1,-9.14% (inactive)
13,COc1ccc(Nc2ncnc3ccc(Br)cc23)c(OC)c1,88.1% (active)
14,Cc1coc2c1c(C)cc1oc(=O)c(CC(=O)NCC(=O)N[C@H](C(=O)O)C(C)C)c(C)c12,-3.37% (inactive)
15,Cc1cc(C)c2[nH]c(=O)c(CN(Cc3ccccc3)C(=S)NCCCN(C)C)cc2c1,66.4% (active)
16,CN(C)C(=O)CCc1ccc2c3c([nH]c2c1)[C@]1(CCC2CCCC2)[C@@H](C(=O)N2CCOCC2)C[C@H](CC(=O)NCc2ccco2)C(=O)N1CC3,0.84% (inactive)
17,COCOc1cccc(CN2CCC(C)(Oc3ccc(SC)cc3)C2)c1 (stereo not drawn),-1.46% (inactive)
18,Cc1nnc(SCC(=O)N2c3ccccc3C(C)(c3ccc(Cl)cc3)CC2(C)C)s1 (stereo not drawn),51.1% (active)
19,Cc1ccc(Cc2c(-c3ccco3)nc3ccc(Cl)cn23)cc1,2.16% (inactive)
20,COc1cccc(C(NC(C)=O)c2nc(-c3ccccc3OC)cs2)c1 (stereo not drawn),-8.65% (inactive)
21,Oc1cccc2cc(-c3ccncc3)cnc12,-97.7% (inactive)
22,CC1(Cc2ccccc2C#N)C(=O)Nc2ccc(-c3ccc4[nH]ccc4c3)cc21 (stereo not drawn),14.4% (inactive)
